Assay results published in PMC4336329 (PLoS ONE, 2015).
Among all 310,000 compounds or so, about 14,000 (4.5%) showed an effect of 50% or more. The effect is printed as a negative number. This excerpt belongs to a sample that is enriched for strong results.

target: human ether-à-go-go-related gene (hERG) potassium channel (human, UniProt Q12809); test: primary screen, population patch clamp on CHO cells stably expressing hERG; higher = less effect of the substance
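Note: peak tail current of the secondary pulse compared with the same well before compound.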

Sequence of human ether-à-go-go-related gene (hERG) potassium channel (Q12809 whole entry, looked up): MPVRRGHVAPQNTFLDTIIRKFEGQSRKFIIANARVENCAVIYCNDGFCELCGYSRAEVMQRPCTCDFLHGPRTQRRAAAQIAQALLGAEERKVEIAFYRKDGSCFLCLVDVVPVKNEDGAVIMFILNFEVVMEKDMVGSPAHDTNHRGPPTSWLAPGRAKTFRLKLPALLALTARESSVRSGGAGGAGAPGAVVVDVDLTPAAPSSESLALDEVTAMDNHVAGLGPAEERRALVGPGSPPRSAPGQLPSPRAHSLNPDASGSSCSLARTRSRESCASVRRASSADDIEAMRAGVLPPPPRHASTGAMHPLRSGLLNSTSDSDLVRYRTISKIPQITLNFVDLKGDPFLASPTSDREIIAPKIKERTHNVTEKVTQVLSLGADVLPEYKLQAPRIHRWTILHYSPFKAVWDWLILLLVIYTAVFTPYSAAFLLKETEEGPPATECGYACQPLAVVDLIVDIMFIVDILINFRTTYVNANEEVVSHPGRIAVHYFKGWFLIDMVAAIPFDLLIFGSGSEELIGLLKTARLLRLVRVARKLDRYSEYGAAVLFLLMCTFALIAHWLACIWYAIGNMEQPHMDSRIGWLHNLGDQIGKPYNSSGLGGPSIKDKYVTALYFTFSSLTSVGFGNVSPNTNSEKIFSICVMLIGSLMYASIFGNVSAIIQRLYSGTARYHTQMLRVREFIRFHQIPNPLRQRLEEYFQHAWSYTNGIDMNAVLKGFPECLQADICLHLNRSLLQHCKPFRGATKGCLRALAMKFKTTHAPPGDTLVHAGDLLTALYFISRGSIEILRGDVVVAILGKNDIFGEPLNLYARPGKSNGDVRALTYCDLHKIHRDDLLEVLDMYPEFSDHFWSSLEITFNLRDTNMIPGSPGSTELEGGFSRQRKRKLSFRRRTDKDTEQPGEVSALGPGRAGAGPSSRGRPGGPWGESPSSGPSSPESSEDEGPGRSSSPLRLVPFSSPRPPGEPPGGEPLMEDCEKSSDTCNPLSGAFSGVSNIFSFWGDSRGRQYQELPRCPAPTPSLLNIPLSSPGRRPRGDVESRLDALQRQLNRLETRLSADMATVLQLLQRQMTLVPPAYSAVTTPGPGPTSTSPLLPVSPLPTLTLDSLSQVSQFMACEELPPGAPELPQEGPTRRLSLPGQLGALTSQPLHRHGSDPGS

Compared with `O=C(CCO)c1ccc(O)cc1`, `Br.Cc1ccc(C)c(C(=O)Cn2c(NCCO)nc3ccccc32)c1` is lower in “hERG current change (%, negative = inhibition) at 10uM” value: 10.6% for the first, 6.12% for the second.

Going from `FC(F)(F)c1ccccc1NC(=S)N1CCN(c2ccccn2)CC1` to `CCOC(=O)C1(Cc2ccccc2C(F)(F)F)CCN(C2CCSC2)CC1` (stereo not drawn), the “hERG current change (%, negative = inhibition) at 10uM” value falls from 5.12% to -25.2%.

Compared with `O=C(NCCN1CCCCC1)c1ccco1`, `Cc1nc(C)n(CCNC(=O)c2ccco2)n1` is higher in “hERG current change (%, negative = inhibition) at 10uM” value: 7.02% for the first, 27% for the second.

First: Cc1ccc2sc(N3CCN(CCNC(=O)c4ccco4)CC3)nc2c1C.Cl
Second: Cc1ccc(-c2nn3c(C)nnc3s2)cc1NC(=O)c1ccco1
The “hERG current change (%, negative = inhibition) at 10uM” value of the first is lower: -58.2% for the first, -11.7% for the second.

Compared with `OCC1(CCOc2ccccc2)CCN(C2Cc3ccccc3C2)CC1`, `CCOC(=O)C1(CCOc2ccccc2)CCN(C2Cc3ccccc3C2)CC1` is higher in “hERG current change (%, negative = inhibition) at 10uM” value: -72.8% for the first, -53.4% for the second.

First: CCOC(=O)C1(CCc2ccccc2)CCN(C(=O)[C@@H]2C[C@@H](C)NC(=S)N2)CC1
Second: CCOC(=O)C1(CCc2ccccc2)CCN(C2CCSCC2)CC1
The “hERG current change (%, negative = inhibition) at 10uM” value of the first is higher: 6.08% for the first, -76.3% for the second.

First: CCOC(=O)C1(Cc2ccc(Cl)cc2)CCN(C2CCC2)CC1
Second: CCOC(=O)C1(Cc2ccccc2)CCN(C2Cc3ccccc3C2)CC1
The “hERG current change (%, negative = inhibition) at 10uM” value of the first is higher: -44.9% for the first, -66.4% for the second.

First: Cc1ccc(OCC(=O)N2CCCC(CO)(CCOc3ccccc3)C2)cc1 (stereo not drawn)
Second: O=C(NCc1ccccc1)N1CCC(CO)(CCc2ccccc2)CC1
The “hERG current change (%, negative = inhibition) at 10uM” value of the first is higher: -30.4% for the first, -38% for the second.

Compared with `CCOC(=O)C1(Cc2ccccc2)CCCN(C2CCCC2)C1` (stereo not drawn), `CCOC(=O)C1(CCc2ccccc2)CCN(C2Cc3ccccc3C2)CC1` is lower in “hERG current change (%, negative = inhibition) at 10uM” value: -2.87% for the first, -64.8% for the second.

Going from `CCOC(=O)C1(CCOc2ccccc2)CCN(S(=O)(=O)N(C)C)CC1` to `CS(=O)(=O)c1ccc(S(=O)(=O)N2CCC(CO)(CCCc3ccccc3)CC2)cc1`, the “hERG current change (%, negative = inhibition) at 10uM” value falls from -1.79% to -41.4%.

Compared with `O=C1CN(c2nnnn2-c2ccccc2)CCN1`, `Cn1cnnc1SCC(=O)NN(c1ccccc1)c1ccccc1` is higher in “hERG current change (%, negative = inhibition) at 10uM” value: -6.89% for the first, 28.6% for the second.

Compared with `COC(=O)[C@@]1(Cc2ccccc2)C=C[C@@H](C)N1C(C)=O`, `O=C(COc1ccccc1)NCC(=O)Nc1ccncc1` is lower in “hERG current change (%, negative = inhibition) at 10uM” value: 2.06% for the first, 1.26% for the second.

Going from `Cc1cccc(C)c1NC(=O)CCCSc1nnc(-c2ccc(Cl)cc2)n1-c1ccccc1` to `CCCCOC(=O)c1ccc(NC(=O)CSC2=Nc3ccccc3C3CC=NN23)cc1` (stereo not drawn), the “hERG current change (%, negative = inhibition) at 10uM” value rises from -3.49% to 15.4%.

Going from `COc1ccc(C(C)(C)C)cc1NC(=O)CN1C(=O)C(=O)N(Cc2ccco2)C1=O` to `CCOC(=O)CN1C(=O)S/C(=C/c2ccco2)C1=O`, the “hERG current change (%, negative = inhibition) at 10uM” value rises from 2.86% to 9.39%.

Going from `CCCCNC(=O)NS(=O)(=O)c1ccc(NC(=O)CCC(=O)c2cccs2)cc1` to `O=C(c1ccc(NC(=O)C2(c3ccccc3)CCOCC2)cc1)N1CCOCC1`, the “hERG current change (%, negative = inhibition) at 10uM” value falls from 23.1% to 9.8%.

First: O=S(=O)(c1ccc(Cl)nc1)N1CCCCC1
Second: CC1CCCN(S(=O)(=O)c2cc3c4c(c2)CCN4C(=O)CC3)C1 (stereo not drawn)
The “hERG current change (%, negative = inhibition) at 10uM” value of the first is higher: -1.17% for the first, -6.07% for the second.

Going from `CC1(C)Oc2ccc3ccc(=O)oc3c2C(/C=N/O)=C1Cl` to `Cc1cccc(C(=O)C2CCOC(C)(C)C2)c1` (stereo not drawn), the “hERG current change (%, negative = inhibition) at 10uM” value falls from 14.7% to 13%.

Going from `CCOC(=O)C1CCN(/C=C2/C(=O)NC(=S)N(c3cccc(OC)c3)C2=O)CC1` to `CCOC(=O)CN1C(=O)S/C(=C/c2ccc(N3CCCCC3)o2)C1=O`, the “hERG current change (%, negative = inhibition) at 10uM” value falls from 19.4% to 13.1%.

First: CCOC(=O)/C=c1\s/c(=C(\C#N)C(=O)NC)n(-c2ccccc2)c1=O
Second: CCOC(=O)CN1C(=O)S/C(=C/c2ccc(C)o2)C1=O
The “hERG current change (%, negative = inhibition) at 10uM” value of the first is higher: 10.6% for the first, -72.7% for the second.

First: O=C(N/N=C/C=C\c1ccco1)c1cccnc1
Second: O=Cc1cc(-c2ccccc2)[nH]c1-c1ccccc1
The “hERG current change (%, negative = inhibition) at 10uM” value of the first is lower: 8.4% for the first, 22.5% for the second.

Compared with `Cn1cccc1-c1nc2ccccc2n1Cc1ccccc1`, `Clc1ccc(-c2noc(CN(Cc3ccccn3)CC3CCCO3)n2)cc1` (stereo not drawn) is higher in “hERG current change (%, negative = inhibition) at 10uM” value: -29.1% for the first, -28.5% for the second.

First: OCC1(CCCc2ccccc2)CCN(C2CCSCC2)CC1
Second: COc1ccc(CN(CC2CCC(C(=O)O)CC2)C(=S)Nc2cccc(C)c2)cc1 (stereo not drawn)
The “hERG current change (%, negative = inhibition) at 10uM” value of the first is lower: -80.5% for the first, -2.44% for the second.

Compared with `CC(=O)N1c2c(cc(Br)cc2S(=O)(=O)NCC2COc3ccccc3O2)CC1C` (stereo not drawn), `COC(=O)c1ccc(-c2noc(CN(Cc3ccccn3)CC3CCCO3)n2)cc1` (stereo not drawn) is lower in “hERG current change (%, negative = inhibition) at 10uM” value: -44.5% for the first, -75% for the second.

First: COC(=O)[C@@]12CCCN1[C@H](c1ccc(-c3ccc(OC)cc3)c(OC)c1)[C@@H]1C(=O)N(C)C(=O)[C@@H]12.O=C(O)C(F)(F)F
Second: Cc1oc(-c2ccc(C(F)(F)F)cc2)nc1CN(Cc1ccccn1)C[C@@H]1CCC(=O)N1
The “hERG current change (%, negative = inhibition) at 10uM” value of the first is higher: -9.37% for the first, -38.2% for the second.

Going from `CC1(C)O[C@H]2CC(=O)OC[C@]23[C@H]2CC[C@@]4(C)[C@H](c5ccoc5)OC(=O)[C@H]5O[C@]54[C@]2(C)[C@@H](O)C[C@@H]13` to `CCCN(Cc1nc(-c2ccc(Cl)cc2)no1)CC1CCCO1` (stereo not drawn), the “hERG current change (%, negative = inhibition) at 10uM” value falls from 17.1% to -8.15%.

Going from `Cc1[nH]nc2c1C(c1ccsc1C)C(C#N)=C(N)O2` (stereo not drawn) to `CCN(Cc1nc(-c2ccc(Cl)cc2)no1)CC1CCCO1` (stereo not drawn), the “hERG current change (%, negative = inhibition) at 10uM” value falls from 2.25% to -62.9%.

Going from `CCNC(=O)C(C)Oc1ccc(Cl)cc1Cl` (stereo not drawn) to `CCN(Cc1nc(-c2cccc(Cl)c2)no1)CC1CCCO1` (stereo not drawn), the “hERG current change (%, negative = inhibition) at 10uM” value falls from 9.68% to 1.7%.

Going from `O=C1CC[C@@H](CN(Cc2ccccn2)Cc2nc(Cc3cccc(C(F)(F)F)c3)no2)N1` to `O=C1CC[C@@H](CN(Cc2ccccn2)Cc2nc(-c3ccc(C(F)(F)F)cc3)no2)N1`, the “hERG current change (%, negative = inhibition) at 10uM” value falls from -48.4% to -62.7%.

In the case of `COC(=O)c1ccc(-c2noc(CN(Cc3ccncc3)CC3CCCO3)n2)cc1` (stereo not drawn), the “hERG current change (%, negative = inhibition) at 10uM” value is reported as -28.5%.
